Experimental data: PubChem BioAssay (NCI)
The panel holds about 83,000 compounds, 20% with a hit somewhere; the sample as a whole holds those more often.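 Step 1: grow cells in 96-well plates. Step 2: add test compound at a single concentration. Step 3: incubate 48 h. Step 4: record percent growth.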 Active and inactive are the calls of the source. The calls were made as follows: active = growth percent below 10; inactive = the rest.

Assays:
Experiment in all cases: NCI-60 one-dose screen, 48 h (100 = growth as untreated, 0 = no growth, -100 = all killed)
Settings in all cases: 10 µM unless noted
NCI-H23 lung = test system: NCI-H23 lung
NCI-H226 lung = test system: NCI-H226 lung
NCI-H322M lung = test system: NCI-H322M lung
HOP-62 NSCLC = test system: HOP-62 NSCLC
NCI-H460 lung = test system: NCI-H460 lung
NCI-H522 lung = test system: NCI-H522 lung
A549/ATCC NSCLC = test system: A549/ATCC NSCLC
786-0 renal = test system: 786-0 renal
COLO 205 colon = test system: COLO 205 colon
DU-145 prostate = test system: DU-145 prostate
K-562 leukemia = test system: K-562 leukemia
MALME-3M melanoma = test system: MALME-3M melanoma
MDA-MB-231 breast = test system: MDA-MB-231 breast
RXF 393 renal = test system: RXF 393 renal
SF-268 CNS = test system: SF-268 CNS
SF-295 CNS = test system: SF-295 CNS
SF-539 CNS = test system: SF-539 CNS
UACC-257 melanoma = test system: UACC-257 melanoma
M14 melanoma = test system: M14 melanoma

Measured: growth

Cc1ccc(C2Oc3ccccc3C3CC(c4cccs4)=NN32)cc1 (stereo not given)
inactive: NCI-H23 lung 93.4% | NCI-H226 lung 84.7% | NCI-H322M lung 91.5% | HOP-62 NSCLC 105% | NCI-H460 lung 101% | NCI-H522 lung 88.7% | A549/ATCC NSCLC 103% | 786-0 renal 99.8% | COLO 205 colon 104% | DU-145 prostate 97% | K-562 leukemia 101% | MALME-3M melanoma 95.1% | MDA-MB-231 breast 91.3% | RXF 393 renal 101% | SF-268 CNS 91.4% | SF-295 CNS 99% | SF-539 CNS 90.1% | UACC-257 melanoma 98.6% | M14 melanoma 99.3%

Cc1ccc2c(c1)C(=O)/C(=C/c1cccc(OCC(=O)c3ccc(Cl)cc3)c1)CS2
active: RXF 393 renal 4.49%
inactive: NCI-H23 lung 79% | NCI-H226 lung 91.6% | NCI-H322M lung 72.9% | HOP-62 NSCLC 105% | NCI-H460 lung 98.8% | NCI-H522 lung 46.8% | A549/ATCC NSCLC 103% | 786-0 renal 103% | COLO 205 colon 111% | DU-145 prostate 108% | K-562 leukemia 29.2% | MALME-3M melanoma 95.9% | MDA-MB-231 breast 61.9% | SF-268 CNS 108% | SF-295 CNS 125% | SF-539 CNS 112% | UACC-257 melanoma 120% | M14 melanoma 107%

Nc1n[nH]c2ccc([C@@H]3Nc4ccc5[nH]ncc5c4[C@H]4C5C=CC(C5)[C@@H]34)cc12 (stereo not given in full)
active: NCI-H226 lung -6.81% | NCI-H460 lung -10.8% | COLO 205 colon 2.87% | DU-145 prostate 8.03% | K-562 leukemia 8.61% | SF-295 CNS 1.53% | SF-539 CNS -31.4% | M14 melanoma 4.56%
inactive: NCI-H23 lung 14.1% | NCI-H322M lung 43.8% | HOP-62 NSCLC 41.8% | NCI-H522 lung 14.3% | A549/ATCC NSCLC 20.1% | 786-0 renal 30.3% | MALME-3M melanoma 43.1% | MDA-MB-231 breast 25.5% | RXF 393 renal 17.8% | SF-268 CNS 20.3% | UACC-257 melanoma 68.6%

Cc1cc(C)nc(SC2=C(Nc3cccc(Cl)c3)C(=O)N(Cc3ccccc3)C2=O)n1
active: SF-295 CNS -12.3% [30 µM]
inactive: NCI-H23 lung 82% [30 µM] | NCI-H226 lung 83% [30 µM] | NCI-H322M lung 88.8% [30 µM] | HOP-62 NSCLC 90.3% [30 µM] | NCI-H460 lung 62.5% [30 µM] | NCI-H522 lung 67.9% [30 µM] | A549/ATCC NSCLC 26.4% [30 µM] | 786-0 renal 72.1% [30 µM] | COLO 205 colon 78.2% [30 µM] | DU-145 prostate 79.6% [30 µM] | K-562 leukemia 51.8% [30 µM] | MALME-3M melanoma 91.9% [30 µM] | MDA-MB-231 breast 61.2% [30 µM] | RXF 393 renal 72.6% [30 µM] | SF-268 CNS 66.8% [30 µM] | SF-539 CNS 69.7% [30 µM] | UACC-257 melanoma 71.7% [30 µM] | M14 melanoma 74.8% [30 µM]

CCCOc1cc2ccccc2cc1C(=O)Nc1nc(N)c2c(ccc3nccc32)[nH]1
active: NCI-H23 lung -55.1% | NCI-H226 lung -56.6% | NCI-H322M lung -35.1% | HOP-62 NSCLC -68.8% | NCI-H460 lung -75.8% | NCI-H522 lung -59.6% | A549/ATCC NSCLC -70.3% | 786-0 renal -71.9% | COLO 205 colon -78.3% | DU-145 prostate -65.8% | K-562 leukemia -28.9% | MALME-3M melanoma -76.1% | MDA-MB-231 breast -67.1% | RXF 393 renal -77.1% | SF-268 CNS -68.6% | SF-295 CNS -76.6% | SF-539 CNS -77.7% | UACC-257 melanoma -77.6% | M14 melanoma -69.8%

NC1=C(Cl)C(=O)c2ccc(S(N)(=O)=O)cc2C1=O
active: NCI-H23 lung -49.8% | NCI-H226 lung -51% | NCI-H322M lung -97% | HOP-62 NSCLC -68.2% | NCI-H460 lung -65.8% | NCI-H522 lung -84.1% | A549/ATCC NSCLC -53.7% | 786-0 renal -29.8% | COLO 205 colon -90.3% | DU-145 prostate -90.1% | K-562 leukemia -12.7% | MALME-3M melanoma -96.1% | MDA-MB-231 breast -3.41% | RXF 393 renal -99.2% | SF-268 CNS -74.4% | SF-295 CNS -86.1% | SF-539 CNS -84.5% | UACC-257 melanoma -95.3% | M14 melanoma -89.6%

CN(C)CCCNc1c2ccccc2nc2ccccc12
inactive: NCI-H23 lung 93.3% | NCI-H226 lung 81.1% | NCI-H322M lung 110% | HOP-62 NSCLC 88.1% | NCI-H460 lung 97.7% | NCI-H522 lung 93.7% | A549/ATCC NSCLC 96.2% | 786-0 renal 88.6% | COLO 205 colon 100% | DU-145 prostate 101% | K-562 leukemia 96.8% | MALME-3M melanoma 100% | MDA-MB-231 breast 85.2% | RXF 393 renal 56.4% | SF-268 CNS 92.9% | SF-539 CNS 89.6% | UACC-257 melanoma 104% | M14 melanoma 98%

CN1CCN(c2nc(NCCCCNc3ccnc4cc(Cl)ccc34)c3ccccc3n2)CC1
inactive: NCI-H23 lung 82.8% | NCI-H226 lung 98.7% | NCI-H322M lung 84.9% | HOP-62 NSCLC 76.5% | NCI-H460 lung 68.1% | NCI-H522 lung 39.8% | A549/ATCC NSCLC 49.3% | 786-0 renal 74.9% | DU-145 prostate 75.7% | SF-268 CNS 64.9% | SF-295 CNS 80%
active: COLO 205 colon -2.21% | MALME-3M melanoma -53.5% | MDA-MB-231 breast -5.35% | RXF 393 renal 9.29% | SF-539 CNS -73.7% | UACC-257 melanoma -32.4% | M14 melanoma -75.9%
